Measured values: PubChem BioAssay AID2562 (National Center for Advancing Translational Sciences (NCATS), 2010)
Results filed as inconclusive are left out. Active and inactive are the calls of the source. Calls come from the whole dose curve; as a rule, active = well fitted curve in the direction sought with a large enough effect; inconclusive = small, poorly fitted or top-dose-only effect, or effect the other way, or another doubt; inactive = no such curve, though single readings can be large or run the other way.

target: Pyruvate kinase PKLR (Homo sapiens) (UniProt P30613); assay: Secondary LDH Assay for Activators of Human Reticulocyte Pyruvate Kinase: for Probe SAR; details: purified hPK-R, LDH-coupled NADH fluorescence kinetic; series mostly up to 58.4 µM
Sequence (P30613 whole entry, looked up): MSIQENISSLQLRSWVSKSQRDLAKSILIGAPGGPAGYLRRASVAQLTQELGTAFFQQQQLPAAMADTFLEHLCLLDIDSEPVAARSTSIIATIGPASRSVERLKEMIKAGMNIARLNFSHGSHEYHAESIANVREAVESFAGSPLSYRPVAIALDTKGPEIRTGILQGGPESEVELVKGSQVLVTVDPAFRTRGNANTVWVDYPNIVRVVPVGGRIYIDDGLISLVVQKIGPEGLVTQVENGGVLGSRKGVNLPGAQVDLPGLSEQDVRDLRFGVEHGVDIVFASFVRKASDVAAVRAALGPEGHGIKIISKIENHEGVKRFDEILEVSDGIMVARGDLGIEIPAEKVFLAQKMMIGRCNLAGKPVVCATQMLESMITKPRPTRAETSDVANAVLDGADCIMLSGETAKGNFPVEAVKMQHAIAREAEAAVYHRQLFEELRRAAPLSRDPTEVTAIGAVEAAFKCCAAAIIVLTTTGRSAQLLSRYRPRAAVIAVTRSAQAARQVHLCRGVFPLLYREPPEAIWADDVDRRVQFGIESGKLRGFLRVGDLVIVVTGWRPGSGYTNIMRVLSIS
From the text: NIH Chemical Genomics Center [NCGC] Wael M. Rabeh, Lyudmila Nedyalkova and Hee-Wan Park [Structural Genomics Consortium, 100 College St. Toronto, Ontario, Canada] NCGC Assay Overview: Human pyruvate kinase reticulocyte (hPK-R) enzyme was supplied as a highly purified (>95% pure) preparation from Structural Genomics Consortium in Toronto (Ontario, Canada) and a secondary assay was used to evaluate compounds. This assay couples the formation of pyruvate from hPK-R using lactate dehydrogenase (LDH) and NADH. The depletion of NADH is followed in a fluorescent-based kinetic assay that follows the formation of pyruvate to lactate, as catalyzed LDH. Pyruvate kinase substrates, PEP and ADP, were present in the assay at 0.1 mM and 4 mM respectively. In this kinetic assay initial rates were determined by following the fluorescence of NADH depletion.
NCGC Assay Protocol Summary: Three uL of substrate mix (final concentration, 50 mM Tris-Cl pH 8.0, 200 mM KCl, 15 mM MgCl2, 0.1 mM PEP, 4.0 mM ADP, and 0.2 mM NADH) was dispensed into black-solid 1536 well plates. 23 nL of compounds were delivered by a pin tool and 1 uL of enzyme mix (final concentrations, 10 nM hPK-R and 1 uM of LDH) was added. Plates were immediately placed in ViewLux (Perkin Elmer) and NADH fluorescence was determined at 30 second exposure intervals for between 3 and 6 minutes. Data were normalized to the uninhibited and EC100 activation using known activators such as fructose-bis-phosphate.

Potency, inactive:
O=C1CCc2cc(S(=O)(=O)Nc3ccccc3F)ccc2N1, Cc1ccc(N2C(=O)c3ccccc3C2=O)c(C)c1, O=C1c2ccccc2C(=O)N1c1cnc2ccccc2c1, Cc1ccc(NS(=O)(=O)c2cc3c(cc2-c2ccccc2)NC(=O)CO3)cc1C, Cc1ccc(NS(=O)(=O)c2ccc(N3CCCC3=O)cc2)cc1C, Cc1ccc(NS(=O)(=O)c2ccc3c(ccn3C)c2)cc1C, Cc1ccc(NS(=O)(=O)c2ccc3c(c2)NC(=O)CO3)cc1C, Cc1ccc(NS(=O)(=O)c2cc3c(cc2Cl)CCC(=O)N3)cc1C, Fc1ccccc1-c1ccc(-c2nc3ccc(Cl)cn3c2Nc2ccc(Cl)cc2)o1, Cc1ccc(OC2=NS(=O)(=O)c3ccccc32)cc1, O=C1CCc2cc(S(=O)(=O)Nc3cccc(Cl)c3)ccc2N1, O=C1CCc2cc(S(=O)(=O)Nc3cccc(F)c3)ccc2N1, Cc1ccc(NS(=O)(=O)c2cc3c(cc2-c2ccsc2)NC(=O)CO3)cc1C, CCCCN1C(=O)c2ccccc2C1=O, COc1cccc(Cn2ncc3c4sc(S(C)=O)cc4n(C)c3c2=O)c1 (stereo not given), Cc1ccc(NS(=O)(=O)c2ccc(-c3ccccc3)cc2)cc1C, COc1ccccc1NS(=O)(=O)c1ccc2c(c1)CCC(=O)N2, Cc1cc(C)n2c(Nc3ccccc3)c(-c3ccc(C)o3)nc2n1, O=C1CCc2cc(S(=O)(=O)Nc3ccc(Cl)cc3)ccc2N1, O=C1CCc2cc(S(=O)(=O)NCc3ccccc3)ccc2N1, O=C1CCc2cc(S(=O)(=O)Nc3cccnc3)ccc2N1, Cc1ccc2nc(-c3ccc(C)o3)c(Nc3ccc4c(c3)OCO4)n2c1, Cc1ccc(NS(=O)(=O)c2ccc3c(c2)N(C)C(=O)CO3)cc1C, O=C1c2ccccc2C(=O)N1c1cccc2cnccc12, COc1ccc(S(=O)(=O)Nc2ccc(C)c(C)c2)cc1, Nc1cc(S(=O)(=O)N2CCN(S(=O)(=O)c3ccc4c(c3)OCCO4)CC2)ccn1, Cc1ccc(NS(=O)(=O)c2cc3c(cc2Cl)NC(=O)CO3)cc1C, Cc1ccc(NS(=O)(=O)c2cc3c(cc2Cl)NC(=O)C3)cc1C, CCNc1cccc(S(=O)(=O)N2CCN(S(=O)(=O)c3ccc4c(c3)OCCO4)CC2)c1, Cc1ccc(NS(=O)(=O)c2ccc(Cl)cc2)cc1C, O=C1c2ccccc2C(=O)N1c1ccccc1O, Cc1ccn2c(NC3CCCCC3)c(-c3ccc(C)o3)nc2c1, CNc1cccc(S(=O)(=O)N2CCN(S(=O)(=O)c3ccc4c(c3)OCCO4)CC2)c1, Cc1ccccc1NS(=O)(=O)c1ccc2c(c1)CCC(=O)N2, Cc1ccc(NS(=O)(=O)c2cc3c(cc2F)NC(=O)CC3)cc1C, O=C1c2ccccc2C(=O)N1c1cccc(Cl)c1, O=C1c2ccccc2C(=O)N1c1cccnc1, Cc1ccc(NS(=O)(=O)c2ccc3c(c2)CCCC(=O)N3)cc1C, COc1cccc(N2C(=O)c3ccccc3C2=O)n1, Cc1ccc(-c2nc3ccc(Cl)cn3c2Nc2ccccc2)o1
